Only a selection was taken, and hits are over-represented in it overall.
mHTT-CaM PPI inh: disrupts binding of mutant huntingtin to calmodulin | AlphaScreen His-mHTT/GST-CaM binding, luminescence | AID 1671202 | P42858 | inhibition, % at 15 µM | actives 3.6% (n = 190,000);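 further: 0% = both proteins with DMSO and 100% = one protein alone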
Target sequence (P42858 whole entry, looked up, stated change not applied): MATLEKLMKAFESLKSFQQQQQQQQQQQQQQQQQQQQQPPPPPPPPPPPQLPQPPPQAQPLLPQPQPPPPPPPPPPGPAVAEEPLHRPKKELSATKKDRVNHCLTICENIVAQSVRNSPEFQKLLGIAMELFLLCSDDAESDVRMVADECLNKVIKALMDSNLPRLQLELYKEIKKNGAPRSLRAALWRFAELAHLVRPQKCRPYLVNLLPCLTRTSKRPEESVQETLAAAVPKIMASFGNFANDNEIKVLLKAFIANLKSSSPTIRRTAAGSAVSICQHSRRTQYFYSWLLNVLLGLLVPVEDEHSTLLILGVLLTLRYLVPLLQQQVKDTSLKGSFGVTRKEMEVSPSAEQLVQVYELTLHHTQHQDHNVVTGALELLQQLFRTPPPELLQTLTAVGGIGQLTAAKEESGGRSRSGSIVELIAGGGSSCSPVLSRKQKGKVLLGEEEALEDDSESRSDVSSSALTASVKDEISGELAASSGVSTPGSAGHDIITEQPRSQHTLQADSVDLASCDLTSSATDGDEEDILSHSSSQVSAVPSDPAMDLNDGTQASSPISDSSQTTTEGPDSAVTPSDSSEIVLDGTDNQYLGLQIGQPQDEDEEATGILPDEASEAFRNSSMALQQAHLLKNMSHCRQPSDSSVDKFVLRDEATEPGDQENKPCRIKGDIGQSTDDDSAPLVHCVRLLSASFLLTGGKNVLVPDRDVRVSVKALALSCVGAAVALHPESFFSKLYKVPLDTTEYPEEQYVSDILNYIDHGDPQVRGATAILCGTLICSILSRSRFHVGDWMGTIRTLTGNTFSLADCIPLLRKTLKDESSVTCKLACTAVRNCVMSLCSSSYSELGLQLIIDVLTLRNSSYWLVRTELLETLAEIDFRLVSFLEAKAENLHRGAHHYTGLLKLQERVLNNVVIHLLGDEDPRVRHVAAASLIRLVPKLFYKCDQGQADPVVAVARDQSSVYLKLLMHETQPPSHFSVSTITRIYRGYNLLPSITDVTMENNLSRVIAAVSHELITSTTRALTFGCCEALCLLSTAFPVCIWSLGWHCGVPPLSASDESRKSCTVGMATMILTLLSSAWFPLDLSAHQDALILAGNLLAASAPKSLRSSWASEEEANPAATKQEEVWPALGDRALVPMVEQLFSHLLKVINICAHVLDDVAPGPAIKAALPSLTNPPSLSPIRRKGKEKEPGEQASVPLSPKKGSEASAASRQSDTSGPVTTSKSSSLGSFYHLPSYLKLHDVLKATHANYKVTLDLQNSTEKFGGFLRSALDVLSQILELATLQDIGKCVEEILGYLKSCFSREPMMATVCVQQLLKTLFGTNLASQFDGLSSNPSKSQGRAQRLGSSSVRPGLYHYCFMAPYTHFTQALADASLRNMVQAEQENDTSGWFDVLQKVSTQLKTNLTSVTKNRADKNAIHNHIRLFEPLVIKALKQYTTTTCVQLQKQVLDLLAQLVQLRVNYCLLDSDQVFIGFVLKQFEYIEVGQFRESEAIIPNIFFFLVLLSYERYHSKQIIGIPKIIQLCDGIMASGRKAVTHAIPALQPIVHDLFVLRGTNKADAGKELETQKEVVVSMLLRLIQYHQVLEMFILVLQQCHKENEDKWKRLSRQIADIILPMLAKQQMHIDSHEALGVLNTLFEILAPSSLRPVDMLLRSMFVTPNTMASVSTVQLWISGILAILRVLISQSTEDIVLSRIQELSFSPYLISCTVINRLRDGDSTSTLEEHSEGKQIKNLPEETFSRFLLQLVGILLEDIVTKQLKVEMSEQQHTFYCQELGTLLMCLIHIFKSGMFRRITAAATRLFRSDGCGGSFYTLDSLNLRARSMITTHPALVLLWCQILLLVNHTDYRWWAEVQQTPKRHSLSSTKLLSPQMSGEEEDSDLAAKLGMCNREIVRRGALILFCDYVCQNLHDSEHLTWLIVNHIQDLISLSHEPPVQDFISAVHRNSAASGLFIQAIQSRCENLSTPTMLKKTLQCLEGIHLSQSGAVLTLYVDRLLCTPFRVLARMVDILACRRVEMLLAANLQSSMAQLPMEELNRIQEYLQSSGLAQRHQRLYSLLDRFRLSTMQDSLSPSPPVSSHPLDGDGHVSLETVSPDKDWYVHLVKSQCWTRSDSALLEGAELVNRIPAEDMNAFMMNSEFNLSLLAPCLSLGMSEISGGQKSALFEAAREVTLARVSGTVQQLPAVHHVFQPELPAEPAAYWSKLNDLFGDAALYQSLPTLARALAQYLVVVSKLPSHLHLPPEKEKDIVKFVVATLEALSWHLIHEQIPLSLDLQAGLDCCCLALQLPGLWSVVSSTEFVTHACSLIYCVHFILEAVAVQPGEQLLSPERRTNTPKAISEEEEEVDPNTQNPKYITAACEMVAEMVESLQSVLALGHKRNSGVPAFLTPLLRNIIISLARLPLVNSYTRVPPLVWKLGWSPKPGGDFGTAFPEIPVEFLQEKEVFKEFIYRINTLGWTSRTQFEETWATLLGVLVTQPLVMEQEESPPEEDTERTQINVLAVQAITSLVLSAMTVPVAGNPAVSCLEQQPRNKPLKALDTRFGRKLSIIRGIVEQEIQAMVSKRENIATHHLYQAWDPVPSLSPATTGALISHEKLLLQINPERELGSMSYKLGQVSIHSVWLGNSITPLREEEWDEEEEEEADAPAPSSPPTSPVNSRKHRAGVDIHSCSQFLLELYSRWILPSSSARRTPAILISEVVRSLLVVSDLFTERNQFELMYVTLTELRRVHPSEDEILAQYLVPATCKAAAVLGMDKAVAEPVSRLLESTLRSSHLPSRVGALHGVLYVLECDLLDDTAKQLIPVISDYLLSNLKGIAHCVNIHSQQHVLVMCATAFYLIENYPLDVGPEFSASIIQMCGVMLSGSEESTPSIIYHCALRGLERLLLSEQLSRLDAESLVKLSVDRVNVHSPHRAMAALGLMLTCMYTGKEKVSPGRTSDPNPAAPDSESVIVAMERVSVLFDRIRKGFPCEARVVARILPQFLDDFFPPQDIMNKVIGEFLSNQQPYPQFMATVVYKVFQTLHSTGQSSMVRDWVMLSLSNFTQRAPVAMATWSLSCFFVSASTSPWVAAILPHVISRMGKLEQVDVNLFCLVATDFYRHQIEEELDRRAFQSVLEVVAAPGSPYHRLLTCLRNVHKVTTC
Pf apPOL inh: Pf-apPOL DNA polymerase inhibition; Recombinant Pf-apPOL, molecular beacon fluorescence, 1.5 h; inhibition, % at 10 µM; actives 0.25% (n = 210,000)
An asterisk follows results filed as active; x = no result given; + = active, no number; ! = not confirmed by another sample. No stated cut-off is given here; in the data, active means inhibition above about 50%; inactive means the rest.

SMILES | mHTT-CaM PPI inh | Pf apPOL inh
O=C(Nc1nnc(-c2cc(Cl)sc2Cl)o1)C1COc2ccccc2O1 (centres undefined) | 81* | -186
O=S(=O)(Nc1nccs1)c1ccc2ccccc2c1 | -2 | x
COc1ccccc1CNC(=O)c1cn2cccc(C)c2n1 | 4 | -5
O=C(CSc1nc2ccccc2[nH]1)c1ccc(Cl)c(Cl)c1 | 51* | -4
CN(C)CCCN(C(=O)c1cccc(C(F)(F)F)c1)c1nc2ccc(F)cc2s1 | 55* | -9
NC(=O)Cc1nc(-c2ccccn2)n[nH]1 | 99* | -7
CC(=O)N1CCc2sc(S(=O)(=O)Nc3ccc(F)c(Cl)c3)cc2C1 | 3 | -3
COc1ccccc1-n1nc(C(=O)N2CCC(C)CC2)c2ccccc2c1=O | -5 | 0
O=C(Nc1ccc(Br)cc1)C12CC3CC(CC(Br)(C3)C1)C2 | -4 | -2
Cc1cccc(N2CCN(C(=O)C3CCC3)C(C)C2=O)c1 (centres undefined) | -6 | -7
Cc1c(Cl)cccc1N(CC(=O)Nc1ccc(F)c(Cl)c1)S(C)(=O)=O | 99* | -7
COc1ccccc1NS(=O)(=O)c1ccc2[nH]c(=O)sc2c1 | -2 | 0
NC(=S)N/N=C/c1cc(Cl)cc(Cl)c1O | + | x
COCC(=O)Nc1cc(OC)ccc1OC | 3 | -9
O=S(=O)(NCc1ccccc1)c1ccc2[nH]c3c(c2c1)CCCCC3 | 57* | -4
CCNC(=O)c1ccc2c3c(onc13)-c1ccccc1C2=O | 51* | 0
Oc1cccc2ccc(/C=C/c3ccc4c(c3)OCO4)nc12 | 37 | -1
N#CC(=NNc1ccc(OC(F)(F)F)cc1)C(=O)c1ccc(Cl)cc1 | x | -2
CSC1=NC(=Cc2ccc([N+](=O)[O-])cc2)C(=O)N1CCOc1cccc(Cl)c1 | x | -4
O=C(OCc1cc(-c2ccc3c(c2)OCCO3)on1)c1cc(-c2ccco2)n[nH]1 | 69* | 67*
COc1cc(C(CCN2CCCC(C)C2)c2c(OC)cc(OC)c3c(C)cc(=O)oc23)cc(OC)c1OC (centres undefined) | 14 | -11
N#Cc1nc(-c2cccs2)oc1N1CCN(C(=O)c2ccco2)CC1 | -2 | -2
CN(Cc1ccccc1)Cc1ccc(O)cc1 | -4 | -1
COc1ccccc1C(=O)Nc1ccc(N2CCCC2)cc1 | 61* | 0
Cc1ccc(C(=O)O)c(=O)[nH]1 | -6 | -7
SMILES | mHTT-CaM PPI inh | Pf apPOL inh
COc1ccc(NC(=O)c2c[nH]c3ncccc23)c(C)c1 | 9 | 14
COc1cccc(C2CC(=O)C3=C(C2)Nc2ccccc2NC3c2ccc(C)s2)c1 (centres undefined) | 28 | -6
COc1ccccc1N1CCN(C(=O)c2nc(C(C)C)oc2C)CC1 | 9 | -2
COc1ccc2c(c1)NC1(CCN(C(=O)Cc3cccc(F)c3)CC1)c1cccn1-2 | 73* | 2
CCC(=O)Nc1ccc(O)c(-c2nc3cc(C)ccc3o2)c1 | 6 | 54*
Cc1cc(Cl)nc(Cl)c1NC(=O)Nc1ccccc1 | -3 | -3
Cc1ccc(Cl)cc1NC(=O)CC(NCc1ccccn1)C(=O)O (centres undefined) | 100* | -8
CC(CNC(=O)c1cc2n(n1)CCCN(Cc1ccc(Cl)cc1)C2=O)c1ccccc1 (centres undefined) | 2 | -5
COc1ccc(-n2ccnc2SCC(=O)NCc2ccc3c(c2)OCO3)c(OC)c1 | 3 | -9
Cc1cc(C)cc(-n2ccnc2SCC(=O)Nc2cccc(C(F)(F)F)c2)c1 | 52* | 4
Cc1cccc(CNC(=O)c2nn(C)c3c2CN(C(=O)c2cccs2)CC3)c1 | 30 | -12
COc1cccc(CNc2ccc3c(c2)ncn3-c2ccccc2)c1OC | 48 | -1
N#Cc1c(SCC(=O)Nc2nncs2)sc2c(O)cc(=O)[nH]c12 | 54* | x
Fc1ccc(CN2CCCCC2c2nc(-c3ccncc3)no2)cc1 (centres undefined) | 12 | 3
CCCCOc1ccc(C2=N/C(=C/c3ccc(OC)cc3OC)C(=O)O2)cc1 | 3 | 2
O=C(NCc1cccnc1)C(=O)NCc1cccnc1 | -5 | 1
CCOC(=O)Oc1ccc2c(=O)c(-c3ccccc3Cl)coc2c1 | 16 | -3
CC(C)C(NC(=O)/C(=C/c1ccc2c(c1)OCO2)NC(=O)c1ccco1)C(=O)O (centres undefined) | -3 | -4
CCC(Sc1nc2ccccc2o1)C(=O)Nc1nnc(C)s1 (centres undefined) | 0 | 85*
Cc1ccnc2c([N+](=O)[O-])cccc12 | -4 | -2
COc1ccccc1NC(=O)c1c(NCc2cccnc2)sc2c1CCC(C)C2 (centres undefined) | 80* | -17
O=C(NCCC1=CCCCC1)c1ccncc1 | -3 | 2
CCCC(CCC)C(=O)Oc1cc(C)[nH]c(=O)c1[N+](=O)[O-] | 87* | -10
COc1ccc(Br)cc1C=C1Oc2c(ccc3c2CN(Cc2cccnc2)CO3)C1=O | 40 | -21
OCCN(Cc1ccccc1)CC(O)COc1cccc2ccccc12 (centres undefined) | 12 | -11
SMILES | mHTT-CaM PPI inh | Pf apPOL inh
CNc1ccc(C(=O)Nc2nc(C(C)(C)C)cs2)cc1[N+](=O)[O-] | 7 | -11
COc1ccc(C(=O)CSc2nc(C)cc(C)n2)cc1OC | 0 | 3
Cc1ccc(CNC(=O)N2CCC3(CC2)Nc2ccccc2-n2cccc23)cc1 | 77* | -3
CS(=O)(=O)c1scc(-c2cccs2)c1C#N | x | 2
O=C(NCCc1cccnc1)c1cccnc1N1CCNC(c2ccccc2)C1 (centres undefined) | -3 | 2
COc1cc([N+](=O)[O-])ccc1-c1ccc(/C=C2/C(=O)N(c3cccc(Cl)c3)N=C2C)o1 | 0 | -7
COc1ccc(CN=Cc2[nH]c3ccc(Br)c(Cl)c3c2O)cc1 | 69* | 5
Cc1cc(C)c(S(=O)(=O)N=C2C=CC(=O)c3ccccc32)c(C)c1 | 66* | 0
CCCC(=O)NC(c1cccs1)c1cc(Cl)c2cccnc2c1O (centres undefined) | 100* | -5
COc1ccc(CNC(=O)CN2CCN(C(=O)Nc3ccc(F)cc3)CC2=O)cc1 | -8 | -5
CSc1nnc2c(n1)OC(c1ccc(C(=O)O)cc1)Nc1ccc(Br)cc1-2 (centres undefined) | 4 | -12
COc1ccc(N2C(=O)CCC(C(=O)Nc3ccc(C)c(F)c3)C2c2ccc(F)cc2)cc1 (centres undefined) | 32 | 0
CC(=O)c1c(C(C)=O)c(C)n(Cc2ccc(Cl)cc2)c1C | 53* | -11
CCN(CC)C(=O)C1CCCN(Cc2ccc(SC)cc2)C1 (centres undefined) | -3 | -2
CN1CCN(c2ccc([N+](=O)[O-])c(-n3nc(-c4ccccc4)c4ccccc4c3=O)c2)CC1 | 55*! | -5
O=C(NC1CC2CC1CN2C(=O)c1ccoc1)c1ccccc1 (centres undefined) | -2 | -6
Cc1ccc(NC(=O)c2ccc(Cn3cncn3)cc2)cc1C | 4 | 1
